# Assay outcomes: PubChem BioAssay, The Scripps Research Institute Molecular Screening Center
# TEAD-YAP block: TEAD-YAP interaction inhibition, primary screen, TEAD-YAP interaction inhibitor project, luminescence, HEK-TIYL cells. inhibition, % at 9.12 µM. TEAD-Gal4/YAP UAS-luciferase luminescence. hit rate 1.4% among 640,000; in the data active = inhibition above about 32%;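 note: 0% = median of test compound wells and 100% = reference inhibitor wells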
# FBW7 act: FBW7 E3 ligase activators, primary screen, biochemical, AlphaScreen, human | AlphaScreen FBW7–phospho-cyclin E peptide binding, activator screen | normalized activity (activation), % at 26.1 µM | hit rate 0.13% among 650,000; in the data active = normalized activity above about 1.9%;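 note: purified mutant Fbw7 with reduced substrate affinity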
# MITF primary: MITF inhibitors, primary screen, biochemical, AlphaScreen, human; AlphaScreen MITF homodimerization, bead proximity signal; inhibition, % at 2.6 µM; hit rate 0.91% among 650,000; in the data active = inhibition above about 50%;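 note: 0% = vehicle wells with protein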
# Target sequence (O75030 whole entry, looked up): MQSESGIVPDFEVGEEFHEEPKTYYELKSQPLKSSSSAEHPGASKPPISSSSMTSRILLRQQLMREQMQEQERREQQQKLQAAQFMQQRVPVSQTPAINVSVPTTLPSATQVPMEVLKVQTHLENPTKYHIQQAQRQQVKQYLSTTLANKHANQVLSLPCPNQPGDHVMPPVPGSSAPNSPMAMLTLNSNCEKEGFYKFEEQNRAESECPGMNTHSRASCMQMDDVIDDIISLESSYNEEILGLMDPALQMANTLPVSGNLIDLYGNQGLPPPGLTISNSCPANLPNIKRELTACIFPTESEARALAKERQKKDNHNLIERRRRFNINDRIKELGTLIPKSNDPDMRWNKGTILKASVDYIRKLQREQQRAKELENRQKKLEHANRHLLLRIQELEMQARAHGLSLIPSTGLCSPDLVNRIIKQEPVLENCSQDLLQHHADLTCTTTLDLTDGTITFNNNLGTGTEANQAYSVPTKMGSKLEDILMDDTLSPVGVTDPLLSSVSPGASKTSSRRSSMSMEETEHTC
# GPR151 ag: activators of human GPR151, primary screen, cell-based, PathHunter beta-arrestin, luminescence; PathHunter beta-arrestin GPR151 cells; G-protein coupled receptor 151 (Homo sapiens), Q8TDV0; AID 1508602, 2020; activation, % at 11.2 µM; hit rate 1% among 650,000; in the data active = activation above about 4.9%;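 note: 0% = median of compound wells and 100% = cells with positive control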
# An asterisk follows results filed as active; ! = a repeat was not active. Hits are enriched below; roughly 3.4% of the tested compounds scored in any of these assays.
SMILES,TEAD-YAP block,FBW7 act,MITF primary,GPR151 ag
Cc1ccc(C(=O)NCC(=O)NCC(=O)OCC(=O)c2ccc(-c3ccccc3)cc2)cc1,-5,1,18,1
CN(C)c1ccc(/C=N/NC(=O)c2n[nH]c3c2CCC3)cc1,35*,0,10,1
COc1cc2nc(Nc3nc4ccccc4n3C)nc(NCc3cccc(C(F)(F)F)c3)c2cc1OC,39*,0,4,2
N#CC1=C(N)Oc2cc3ccccc3cc2C1c1cccs1 (stereo not drawn),44*,0,30,-1
O=C(O)C1C2CC=CC2c2cc(Cl)cc3c2N1CC1CC=CC31 (stereo not drawn),-1,2.7*,-3,-1
c1ccc(Nc2nc(NCc3nc4ccccc4[nH]3)c3ncn(-c4ccccc4)c3n2)cc1,34*,0,15,1
CN1C(=O)CC(C(=O)Nc2ccccc2F)SC1=Nc1ccc(F)cc1 (stereo not drawn),-2,0,-6,1
CN(C)S(=O)(=O)c1ccc(C(=O)O/C(=C/C(=O)c2cccs2)C(F)(F)F)cc1,-39,0,9,-2
O=C(O)CNS(=O)(=O)c1ccc(Br)s1,-2,0,3,1
C[Si](C)(C)c1nnn(-c2ccc(Nc3nccc(-c4cccc(NS(C)(=O)=O)c4)n3)cc2)c1N1CCOCC1,33*,0,7,0
COc1ccc(CNC(=O)c2ccc(C)c(C)c2)cc1,-37,0,1,0
Cc1ccc2c(c1)CN(CC(=O)NCc1ccncn1)CC(C)O2 (stereo not drawn),-5,0,9,0
Cc1ccc(OCC(=O)NNC(=O)COc2ccc(Br)cc2C)c(C)c1,-9,0,13,0
CSc1nnc(NC(=O)c2ccccc2[N+](=O)[O-])s1,-18,0,1,-1
COc1cc(C=C2C(=O)NC(=O)NC2=O)ccc1OCc1cccc(C(=O)O)c1,81*,0,5,-7
CCN1CCN(C2CCN(Cc3ccccc3[N+](=O)[O-])CC2)CC1,-15,0,9,1
c1ccc(-c2cc(-n3cnc4ccccc43)n[nH]2)cc1,-55,0,-4,2
COc1ccc(-c2cc(NCCN(C(C)C)C(C)C)nc(N)n2)cc1,-3,0,-21,1
CCOC(=O)c1ccc(N(Cc2ccccc2)S(C)(=O)=O)cc1,8,0,13,1
COc1cccc2sc(NC(=O)c3ccc(C(C)=O)cc3)nc12,-14,0,12,2
CN1CCN(c2ncn(-c3ccc(Nc4nccc(-c5cc(C#N)cc(N6CCCC(O)C6)c5)n4)cc3)n2)CC1 (stereo not drawn),62*,0,-11,1
O=C(N/N=C/c1cc2c([nH]1)CCCC2)c1n[nH]c2c1CCC2,33*,0,21,-1
Nc1cc(C(F)(F)F)ccc1NC1CCCCC1,-16,0,0,-2
Clc1ccc(Nc2ncnc3c2cnn3-c2ccccc2)cc1,-18,0,-5,0
CCOC(=O)c1cnc2c(OC)cccc2c1Nc1cc(OC)c(OC)c(OC)c1,56*,0,2,0
SMILES,TEAD-YAP block,FBW7 act,MITF primary,GPR151 ag
COc1ccc(-c2cc3nc4c(c(N5CCC(O)CC5)n3n2)CCCC4)cc1,38*,0,-3,1
COc1ccc(/C=N/Nc2cc(-n3cc(C)cn3)ncn2)c(OC)c1,-3,0,-6,-1
COc1ccccc1C(=O)NCC(=O)N/N=C/c1ccc(N(C)C)cc1,-4,1,8,1
O=c1[nH]nc(N/N=C/c2c(O)ccc3ccccc23)c(=O)[nH]1,-10,-1,10,1
COc1ccc(-n2nc(C(=O)Nc3ccc(F)cc3Cl)c3ccccc3c2=O)c(OC)c1,-7,0,-3,2
CS(=O)(=O)Nc1cccc(-c2ccnc(Nc3ccc(CC(N)=O)cc3)n2)c1,37*,0,9,0
CC1=NN(c2nc3ccccc3s2)C(=O)/C1=C(\C)N(C)C,43*,0,5,-10
Cc1ncn(-c2ccc(Nc3ncc(Cl)c(Nc4ccccc4-c4ncn(C)n4)n3)cc2)n1,1,0,-3,0
CCOC(=O)c1ccccc1NC(=O)CSc1n[nH]c(N)n1,7,0,1,0
COc1cccc(/C=N/NC(=O)COc2cccc(C)c2C)c1O,2,0,-9,4
COc1ccc2cc(-c3nc4ccccc4[nH]3)c(=Nc3ccc(F)cc3)oc2c1,76*,1,-5,-7
COc1cccc(/C=N/Nc2ncnc3nc[nH]c23)c1,48*,0,8,-3
COc1cc(NC(=O)C2CC(=O)c3ccccc3C2)ccc1-c1cn[nH]c1 (stereo not drawn),48*,0,-4,1
CN(Cc1ccccc1)C(=O)CSc1nc2cc(C(=O)NCC3CCCO3)ccc2c(=O)n1Cc1ccco1 (stereo not drawn),38*,0,-5,1
O=C(c1ccc2c(c1)OCO2)N1CCCCCC1,-1,0,16,1
CC(C)CC(=O)Nc1ccc(-c2nc3cccnc3s2)cc1,54*,0,16,-3
Cc1cc(N2CC(C)CC(C)C2)n2c(nc3ccccc32)c1C#N (stereo not drawn),5,0,7,0
O=C1CC(c2ccccc2)CC(=O)C1=Cc1c[nH]c2ccccc12 (stereo not drawn),8,0,-17,0
Cc1sc2c(c1C)c(=O)n(-c1ccccc1)c(=O)n2Cc1cccnc1,7,0,2,2
Cc1ccc2nc(-c3ccc(C)c(N)c3)oc2c1,55*,1,11,-8
CN(C)c1ccc(N=Cc2sc3ccccc3c2O)cc1,76*,0,15,-1
COc1ccc(-c2cc(C(=O)NN)[nH]n2)cc1,62*,0,0,-1
Oc1c(C(c2ccc(Cl)cc2)N2CCOCC2)ccc2cccnc12 (stereo not drawn),78*,0,-5,0
COc1ccc(C)cc1Cn1c(-c2nonc2N)nc2ccccc21,53*,0,0,0
CC(=O)Oc1ccc2c(=O)c(-c3ccc4c(c3)OCCCO4)coc2c1,67*,0,4,-2
CC(=O)N(C)c1ccc(NC(=O)COc2ccc3ccccc3c2)cc1,7,0,10,2
N#Cc1ccc(-c2cnc(N)c(-c3ccc(O)cc3)n2)cc1,-10,0,-6,-2
CCN1CCN(Cn2cnc3c2c(=O)n(C)c(=O)n3C)CC1,3,0,6,0
CC(=N/NC(=O)c1ccc(C)cc1)/C(C)=N/O,71*,0,-1,-2
